# PTPN22 inh 2 – LYP (human) phosphatase inhibition; 96,000 tested, 0.21% active; recombinant LYP catalytic domain, DiFMUP fluorescence; Q9Y2R2; inhibition, % at 2 µM;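 active = inhibition at 2 µM at or above a set limit, the screen mean plus 3 SD, cut at about 24% in these data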;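 also: 0% = DMSO with enzyme and 100% = enzyme fully blocked by orthovanadate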
# PTPN22 act – activators of human LYP (PTPN22) phosphatase. Q9Y2R2. recombinant LYP, DiFMUP fluorescence; 0 = plate median, 100 = signal doubled. activation, % at 2 µM. 96,000 tested, 0.11% active. AID 697;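 active = activation at 2 µM above a set limit, the mean plus 5 SD, cut at about 37% in these data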
# GALR2 blocker – blocks the human galanin receptor 2 | O43603 | GALR2-expressing cells, antagonist mode | inhibition, % at 4 µM | 140,000 tested, 0.39% active | AID 828; in the data active = inhibition above about 27%;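 also: cells stimulated with galanin 1-16 at roughly its EC80; 0% = agonist challenge control and 100% = basal control without agonist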
# GALR2 agonist – agonists of human galanin receptor 2 (GALR2) | 140,000 tested, 0.48% active | AID 803 | activation, % (concentration not given with the values) | GALR2-expressing cells, agonist activation read-out; in the data active = activation above about 5%, passing the limit was not always enough;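 also: 0% = vehicle buffer wells and 100% = reference agonist at full effect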
# S1P2 blocker – blocks the human S1P2 receptor. cell-based S1P2 antagonist assay, inhibition at 5 uM. inhibition, % at 5 µM. 97,000 tested, 0.21% active. AID 736; in the data active = inhibition above about 45%;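 also: CRE beta-lactamase reporter cells expressing human S1P2 stimulated with S1P; 0% = agonist at EC80 alone and 100% = agonist plus reference antagonist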
# Target sequence (O95136 whole entry, looked up): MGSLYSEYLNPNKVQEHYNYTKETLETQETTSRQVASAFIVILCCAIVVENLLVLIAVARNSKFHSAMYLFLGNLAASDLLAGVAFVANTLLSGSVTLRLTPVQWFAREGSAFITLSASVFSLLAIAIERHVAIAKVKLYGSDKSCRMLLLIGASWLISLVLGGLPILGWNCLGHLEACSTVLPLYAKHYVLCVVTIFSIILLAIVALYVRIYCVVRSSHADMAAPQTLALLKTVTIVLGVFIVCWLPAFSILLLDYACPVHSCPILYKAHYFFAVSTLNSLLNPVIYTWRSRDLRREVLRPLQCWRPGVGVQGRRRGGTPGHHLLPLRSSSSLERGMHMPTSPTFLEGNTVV
# S1P2 agonist – activates the human S1P2 receptor. activation, % at 4.5 µM. AID 729. S1P2-expressing cell line, agonist reporter read-out. 97,000 tested, 0.46% active. O95136; in the data active = activation above about 16%;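 also: 0% = vehicle low control and 100% = maximal reference agonist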
# Starred values were filed as active, the others as inactive; . = no result given. Compounds with a hit are over-represented: about 1.4% of the library has one in this group of screens.
SMILES,PTPN22 inh 2,PTPN22 act,GALR2 blocker,GALR2 agonist,S1P2 blocker,S1P2 agonist
Cc1ccc(S(=O)(=O)NCC(=O)NCc2ccncc2)cc1,3,-4,11,-1,-4,1
O=C(COc1nc2ccccc2nc1N1CCOCC1)Nc1cccc(S(=O)(=O)N2CCCCC2)c1,.,.,1,1,.,.
COc1ccc(Cc2nc(C(=O)Nc3ccc(Cl)cc3)cs2)cc1,-7,6,-10,-2,-20,-4
CC(CSc1nc2ccccc2s1)Cn1c(N2CCCC2)nc2c1c(=O)[nH]c(=O)n2C (configuration not stated),2,-2,3,0,-22,30*
O=C(NNC(=S)NC1CCCCC1)c1sc2ccccc2c1Cl,.,.,9,0,.,.
CCc1ccc2nc(NC(=O)c3ccc4c(=O)[nH]c(CN5CCOCC5)nc4c3)sc2c1,28*,-28,-7,-2,20,-6
O=c1c2c(nc3cc(-c4ccc(F)cc4)[nH]n13)CCCC2,-4,2,0,0,9,-1
Cc1ccc(NC(=O)/C(=C\c2cccnc2)NC(=O)c2ccco2)cc1,9,-4,-4,-2,16,-5
Cc1c(C(=O)Nc2ccc(OC(F)(F)F)cc2)sc2nc3n(c(=O)c12)CCC3,15,-14,15,-1,58*,-4
CN1/C(=C\C(=O)c2ccco2)C(C)(C)c2ccccc21,-12,8,6,4,16,18*
Cc1ccc(NC(=O)CN2C(=O)S/C(=C\c3ccc(-c4cccc(C(=O)O)c4C)o3)C2=O)cc1,56*,-54,1,-1,18,0
Cc1ccc(-c2nn(CC(=O)NCc3cc(-c4nn(C)c(=O)c5ccccc45)ccc3C)c(=O)c3ccccc23)cc1,25*,-24,-3,-2,3,-1
COc1ccc(CN2CCN(C(=O)c3ccco3)CC2)cc1,37*,-36,8,-2,-13,-4
COc1ccc(-c2csc(NC(=O)CSc3nc(SC)ns3)n2)cc1,.,.,4,-1,.,.
CCSC1=N/C(=C/c2ccsc2)C(=O)N1c1ccccc1,.,.,6,-1,.,.
O=C(Cc1sc(-c2ccccc2Cl)nc1-c1ccccc1)Nc1ccc(F)cc1,0,-1,-6,-2,-11,-8
COc1ccccc1NC(=O)CSc1nc2n[nH]c(C)c2c(=N)n1-c1ccccc1Cl,-5,2,-7,-1,-22,21*
CCCn1c(C)nc2c(c1=O)c1nc3ccccc3nc1n2CCc1ccccc1,6,-9,4,-3,-2,-4
CCOC(=O)c1ccc(NC(=S)N2CCSC2c2ccc(OC)cc2)cc1 (configuration not stated),.,.,-16,1,.,.
COCCn1c(=NC(=O)/C=C/c2ccccc2Cl)sc2cc(NC(C)=O)ccc21,.,.,-6,6.0*,.,.
CO/N=C/c1ccc(Sc2ccccc2N)c([N+](=O)[O-])c1,-7,4,6,0,-27,17*
N#Cc1c(N)nc2c(c1-c1ccc3c(c1)OCO3)CCc1ccccc1-2,.,.,-10,4.9*,.,.
COc1ccc(Cn2c(=S)[nH]c3ccsc3c2=O)cc1,.,.,17,-2,.,.
CCCOc1nc2c(c(=O)n(C)c(=O)n2C)n1CCC,.,.,-1,7.8*,.,.
COc1cc(-c2cc(-c3ccccc3)nc(SCC(=O)Nc3nccs3)c2C#N)cc(OC)c1OC,-7,10,-3,-1,-23,31*
SMILES,PTPN22 inh 2,PTPN22 act,GALR2 blocker,GALR2 agonist,S1P2 blocker,S1P2 agonist
Cc1cc(/C=N/n2cnnc2)c(C)n1-c1ccc(OCc2ccc(F)cc2)cc1,-1,-3,7,0,69*,-5
O=c1ncn(-c2ccccc2F)c2ncccc12,3,-1,-1,-1,-2,-7
Cc1nc(SCC(=O)Nc2ccccc2)c2oc3ccccc3c2n1,3,1,2,-3,-32,17*
COc1ccccc1C(=O)NCC(=O)OCC(=O)c1ccc2c(c1)-c1ccccc1C2,.,.,1,-2,.,.
COc1ccc(C(C)=O)cc1CSc1nc2ccccc2c(=O)n1-c1ccccc1,.,.,-13,5.0*,.,.
COCCCNC(=O)C(=O)N/N=C/c1ccc(OCC(=O)Nc2cccc(Cl)c2C)c(OC)c1,2,4,4,-2,8,-2
O=C(O)C1CC=CCC1C(=O)N1CCN(c2nc(-c3ccccc3)c3ccccc3n2)CC1 (configuration not stated),2,-5,23,9,-16,21*
COc1ccc(-c2noc(CCC(=O)NC3CCCCC3)n2)cc1OC,-3,0,4,-3,-2,2
O=C(CSc1nc2ccc(S(=O)(=O)N3CCOCC3)cc2[nH]1)N1CCOCC1,34*,-36,-15,-1,-32,-1
COc1ccc(OCC(O)Cn2c(=N)n(Cc3ccccc3)c3ccccc32)cc1 (configuration not stated),4,-5,29*,-2,46,-10
CC1CCc2c(C(=O)Nc3nccs3)csc2C1 (configuration not stated),65*,-64,2,-2,-4,-4
N#Cc1c(-c2ccco2)nc(SCc2ccc(F)cc2)[nH]c1=O,-4,4,-6,-1,5,-1
COc1cc(/C=C2\SC(=Nc3ccccc3)N(CCc3c[nH]c4ccccc34)C2=O)ccc1OC(C)C(=O)O (configuration not stated),.,.,-16,1,.,.
N#CC(c1cccc(C(F)(F)F)c1)(c1ncc(C(F)(F)F)cc1Cl)N1CCOCC1 (configuration not stated),40*,-38,-6,0,18,-4
C/C(=N/NC(=O)c1ccc2c(c1)OCO2)c1cccc(NC(=O)C(C)(C)C)c1,0,-3,20,-1,-12,41*
CC1CCCC(C)N1CC(C)(C)NS(=O)(=O)c1ccc(Cl)cc1 (configuration not stated),2,-2,-7,-3,7,-4
O=C(CSc1nc2ccccc2o1)N1CCN(S(=O)(=O)c2ccc3ccccc3c2)CC1,.,.,-4,0,.,.
Cc1nc2ccccc2n1CCc1nc2c3ccccc3nc(SCC#N)n2n1,-2,4,0,3,-1,39*
COCCn1nnnc1CN1CCN2CCCC2C1 (configuration not stated),-3,3,-4,-1,10,43*
c1ccc(-c2nc(N3CCNCC3)nc3ccccc23)cc1,2,-2,13,8,-18,20*
CC(C(=O)O)N1C(=O)/C(=C/c2cccn2C)SC1=S (configuration not stated),.,.,-6,-1,.,.
Cc1ccc(-c2nc(CSc3nc4ccccc4c(=O)n3C)cs2)cc1,.,.,-5,1,.,.
COC(=O)c1ccc(C)c(NS(=O)(=O)c2ccc(OC)cc2)c1,2,0,20,1,-12,0
O=c1c2c(-c3ccco3)csc2nc(SCc2cn3cccnc3n2)n1-c1ccccc1,3,-4,-29,3,-40,20*
